# Screens: PubChem, National Center for Advancing Translational Sciences (NCATS)
# Cycloheximide cs = counter-screen for Shiga toxin inhibitors: cycloheximide protein synthesis inhibition | cell reporter, cycloheximide protein synthesis inhibition counterscreen | hit rate 12% among 300,000 | max response, %; in the data active means max response mostly above about 13%, no sharp cut-off; inactive means mostly below about 14%; further: read at 38.3 µM for the half of the compounds with a filed dose; 0% is about no effect
# VACV Venus inh = inhibitors of vaccinia virus (Venus reporter). hit rate 0.46% among 330,000. AID 720580. Potency, µM (doses to about 36.5 µM), for inactives: top-dose activity change, negative = inhibition, usual class: inhibitors. Vaccinia virus Venus reporter expression, fluorescence; calls by dose curve; tested in A549 cells; further: potency means the concentration at half of the fitted maximal effect; on the % scale 0 is the no-effect control and ±100 the full control effect; nearly all actives have a fitted effect of over 30% in size
# VACV mCherry inh = inhibitors of vaccinia virus infection (mCherry reporter signal). hit rate 0.63% among 310,000. Vaccinia virus mCherry reporter infection, fluorescence. AID 720579. Potency, µM (titrated, usually from 36.5 µM), for inactives: top-dose activity change, negative = inhibition, usual class: inhibitors; calls by dose curve; tested in A549 cells; further: potency means the concentration at half of the fitted maximal effect; on the % scale 0 is the no-effect control and ±100 the full control effect; nearly all actives have a fitted effect of over 35% in size
# Shiga toxin inh = inhibitors of Shiga toxin in Vero cells; Vero cells, Shiga toxin protein synthesis inhibition reporter; inhibition, % at 38.7 µM; hit rate 9.2% among 290,000; AID 2315; in the data active means inhibition mostly above about 28%, no sharp cut-off; inactive means mostly below about 43%; further: 0% is about no effect
# LASV entry inh = inhibitors of Lassa virus binding or cell entry; Lassa virus pseudotype entry inhibition, cell reporter; Potency, µM (top dose mostly 37.9 µM), for inactives: at the top dose activity change, negative = inhibition, most hits filed as inhibitors; hit rate 1.2% among 300,000; AID 540256; calls by dose curve; tested in HEK293 cells; further: potency means the concentration at half of the fitted maximal effect; on the % scale 0 is the no-effect control and ±100 the full control effect; nearly all actives have a fitted effect of over 50% in size
# MARV entry inh = blocks Marburg virus binding to or entry into cells; Potency, µM (top dose mostly 37.8 µM), without a hit: at the highest dose activity change, negative = inhibition, hits mostly inhibitors; AID 540276; Marburg virus pseudotyped entry inhibition, cell reporter; hit rate 1.8% among 300,000; calls by dose curve; tested in HEK293 cells; further: potency means the concentration at half of the fitted maximal effect; on the % scale 0 is the no-effect control and ±100 the full control effect
# Numbers without * were called inactive; i = inactive; ? = inconclusive; . = no result given; [ ] = another dose, or the depositor's remark. Many of the other results were omitted from the sample, so hits are more common in it than they were.
SMILES,Cycloheximide cs,VACV Venus inh,VACV mCherry inh,Shiga toxin inh,LASV entry inh,MARV entry inh
COc1cccc(/C=C2\SC(=O)N(CCC(=O)NCCCn3ccnc3)C2=O)c1,9.5,.,.,-15.1,.,.
O=C(NCCc1ccccc1F)c1cc(COc2ccc(F)cc2F)on1,.,-18.4%,i,.,.,.
O=S(=O)(Nc1cc(S(=O)(=O)N2CCOCC2)ccc1N1CCOCC1)c1ccc2c(c1)OCCO2,16.2*,-9.8%,i,11.1,.,.
Cc1ccc(Cn2cccc(-c3nc4ccccc4s3)c2=O)cc1,43.4*,.,.,70.3*,8.7%,?
Clc1ccc(-c2nnc(-c3ccccc3)c(-c3ccccc3)n2)cc1,2.5,-7.2%,-0.3%,11.3,-17.4%,?
Cc1cccc(NS(=O)(=O)c2cc(C(=O)OCC(=O)Nc3cc(C)on3)ccc2C)c1,-0.6,.,.,-4.4,?,?
COC(=O)CNC(=O)c1ccc(C)s1,-11.2,-1.4%,-12.5%,-9.9,-17.2%,4.6%
NC(=O)[C@@H]1CCCN1C(=O)c1cc(COc2ccc(F)cc2F)on1,21.5,.,.,18.9,.,.
C[C@]1(C(=O)NCc2cc(F)cc(C(F)(F)F)c2)C=C[C@@H](Cc2ccccc2)N1C(=O)c1ccccc1,8.8,-27.1%,-10.0%,-10.2,-11.7%,-24.6%
C/C(=N\NC(=O)C(C)Oc1ccc([N+](=O)[O-])cc1)c1ccccn1 (stereo not drawn),-2.9,.,.,-7.0,11.6µM*,?
Cc1nn(C)c(C)c1/C=C/C(=O)c1cccs1,.,-11.9%,-8.1%,.,-0.1%,5.3%
COc1ccc(OC)c(NC(=O)c2oc3c(c2C)-c2nn(Cc4ccc(Cl)cc4)cc2CC3)c1,.,-21.8%,-21.1%,.,6.9%[46.1 µM],.
CC(=O)Nc1ccc(-c2cc(C(=O)O)c3ccc(C)cc3n2)cc1,8.0,-20.0%,-1.4%,23.7,1.6%[46.1 µM],?
O=C(Nc1nc(-c2ccc3ccccc3c2)cs1)c1ccc(N2C(=O)CCC2=O)cc1,-2.8,?,?,-7.0,5.0%,0.4%
Cc1csc(=N)n1-c1ccc(Cl)cc1,58.9*,-4.0%,i,176.0*,?,-8.5%
COc1ccc(NS(=O)(=O)c2cc(NC(=O)c3ccco3)ccc2N2CCCCC2)cc1,7.6,?,?,17.3,?,14.1µM*
O=C(CSc1ncn[nH]1)Nc1ccc2c(c1)OCCO2,13.6,.,.,21.1,22.3%,-0.3%
COc1ccc(-c2noc(-c3cc(Cl)ccc3Cl)n2)cc1OC,-3.0,.,.,-8.9,.,-5.6%
CC(C)OC(=O)CC(=O)CSc1nc2c(cc1C#N)CCCCC2,52.3*,-5.3%,-11.0%,72.0*,26.0%,-6.7%[46.1 µM]
O=C(Cc1ccccc1)Nc1ccc(NC(=O)c2ccco2)cc1,18.0*,1.7%,-12.9%,51.2*,-0.5%[46.1 µM],?
Cc1cccc2cc(CN(Cc3ccco3)C(=O)Nc3cccc(C#N)c3)c(Cl)nc12,-2.0,-21.4%,-13.2%,4.6,?,?
Cc1cccc(Cc2nnc(CCC(=O)N(CC3CC3)CC3CCCO3)o2)c1 (stereo not drawn),47.4*,-11.0%,i,57.9*,-1.9%[46.1 µM],?
COc1cccc2c(=O)c(C(=O)NCc3cccs3)c[nH]c12,53.0*,.,.,76.5*,?,8.4%
Cc1noc(C)c1CSCC(=O)OCc1nnc(-c2ccc([N+](=O)[O-])cc2)o1,.,8.0%,-6.0%,.,16.8%,10.6%
N#C/C(=C\c1cccs1)C(=O)Nc1ccccn1,36.1*,4.7%,i,40.5,?,?
SMILES,Cycloheximide cs,VACV Venus inh,VACV mCherry inh,Shiga toxin inh,LASV entry inh,MARV entry inh
COC(=O)COc1ccc(S(=O)(=O)Nc2ccc3c(c2)OCCO3)cc1C,24.8*,1.5%,-15.2%,68.1*,27.0%[46.1 µM],3.4%[46.1 µM]
COc1cc(C(=O)N(CCN(C)C)CC2CCCN(Cc3ccccc3F)C2)ccc1C (stereo not drawn),-0.8,.,.,9.9,.,.
CCC(C(=O)O/N=C(\N)c1ccc(Cl)cc1)c1ccccc1 (stereo not drawn),8.6,2.7%,-4.5%,-0.5,3.5%,-8.2%[46.1 µM]
CCCCCc1nc2c(=O)n(C)c3ccccc3c2o1,64.4*,.,.,123.4*,15.6%,2.0%
COc1cc2c(cc1NC(=O)C(C)OC(=O)c1ccc(S(=O)(=O)Nc3ccccc3Cl)cc1)oc1ccccc12 (stereo not drawn),24.1*,.,.,31.3*,.,.
CC(C)NC(=O)Cn1cc(C(=O)C2CC2)c2ccccc21,-2.7,.,.,-13.0,.,.
O=C(C1=C(O)C(=O)N(CCCN2CCOCC2)C1c1ccccn1)c1cccs1 (stereo not drawn),75.4*,.,.,43.1*,.,-0.7%
C[C@@H]1C(=O)N(C)C(=O)c2nc[nH]c21,.,.,.,.,.,3.7%
Cc1cc(C)n2nc(N)c(N=Nc3ccccc3)c2n1,25.2,-14.5%,i,57.9,-10.8%[46.1 µM],?
COC(=O)c1ccc(NC(=S)NNC(=O)c2ccccc2)cc1,25.7*,-9.5%,-9.5%,42.3,7.4%,-4.3%[46.1 µM]
CC(C)(CNC(=O)C1CCN(S(=O)(=O)c2cc([N+](=O)[O-])ccc2Cl)CC1)N1CCOCC1,.,?,14.1µM*,.,13.9%,-7.3%
COCCNC(=O)[C@@]1(C)C=C[C@@H](Cc2ccccc2)N1C(=O)c1ccccc1,20.5*,-5.3%,i,28.3*,.,.
CCN(CC)C(=O)CSc1nc(N)c(C(=O)Nc2ccc(OC)cc2)s1,12.3,?,12.6µM*,-7.0,-4.1%,0.8%
CCc1ccc2c(c1)[C@H]1OCC[C@H]1[C@@H](c1cccs1)N2,26.4*,?,-22.2%,42.2*,-13.2%,?
O=C(/C=C/c1ccc([N+](=O)[O-])cc1)Nc1ncc([N+](=O)[O-])s1,33.5*,.,.,95.2*,?,5.8µM*
COc1ccc(C(=O)/C=C/c2cccs2)c(OC(=O)c2cccc([N+](=O)[O-])c2)c1,59.7*,-20.0%,i,131.7*,-8.4%,-0.8%
CC(C)c1ccc(S(=O)(=O)c2nnn3c2nc(NC2CCCC2)c2sccc23)cc1,.,-13.6%,-1.4%,.,1.5%[46.1 µM],.
COc1ccccc1CC(=O)Nc1cc2oc3ccccc3c2cc1OC,24.9*,-29.8%,?,20.5,4.1%,?
COc1cccc(C2=CC(=O)CC(C)(C)C2=O)c1,.,-8.6%,-17.4%,.,.,.
CCc1ccc(C(=O)NNc2ccc(Cl)cc2)cc1,48.0*,.,.,58.7*,.,.
CC1(C)Cc2c(cnn2-c2cccc(F)c2)C(NC(=O)CCc2cnccn2)C1 (stereo not drawn),41.0*,.,.,19.2,.,.
Nc1nc(N)c(N=Nc2ccccc2)c(=O)[nH]1,.,-7.8%,-29.9%,.,-21.6%[46.1 µM],?
CCN(c1nc(N)c(C(=O)N=C(N)N)nc1Cl)C(C)C,.,-28.3%,-16.2%,.,?,14.1µM*
Cc1ccc(-n2c(C)nc3c(cnn3-c3ccccc3C)c2=O)cc1F,.,2.5%,-1.0%,.,-13.3%[46.1 µM],5.3%[46.1 µM]
O=C1c2ccccc2C(=O)N1CCC1=CCCCC1,40.6*,-6.3%,-15.9%,88.6*,20.6%,9.7%
SMILES,Cycloheximide cs,VACV Venus inh,VACV mCherry inh,Shiga toxin inh,LASV entry inh,MARV entry inh
Cc1ccc(/C=C/C(=O)NC(C)c2ccccc2)cc1 (stereo not drawn),-2.9,-21.1%,-21.8%,23.5,11.2µM*,9.3%
COc1ccc(N2CCN(C(=O)C(=O)c3cn(CC(=O)N4CCCCCC4)c4ccccc34)CC2)cc1,-2.1,-5.5%,-9.8%,-1.0,-18.6%,-21.1%
NS(=O)(=O)c1cc(C(=O)OCC(=O)Nc2ccc(N3CCCCC3)cc2)ccc1Cl,13.2*,2.4%[7.34 µM],-17.1%[7.34 µM],6.5,.,.
CN(C)c1ccc(CNC(=O)CN2C(=O)CCn3nc(-c4cn(C)c5ccccc45)cc32)cc1,.,9.0%,-10.0%,.,13.1%[46.1 µM],.
COCc1ccc(C(=O)N2CCCC(CCC(=O)NCc3ccccc3F)C2)o1 (stereo not drawn),8.8,-20.5%,-12.1%,8.0,1.9%,5.62µM*
CCN(CC)S(=O)(=O)c1ccc2oc(C(=O)Nc3cc(C)ccc3OC)c(C)c2c1,.,-21.9%,-20.8%,.,21.9%[46.1 µM],.
CN(C)/C(=N\S(=O)(=O)c1ccccc1)c1ccc(Cl)cc1,-6.1,.,.,-4.0,.,.
c1cncc(-c2noc(-c3ccco3)n2)c1,55.9*,-16.7%,.,87.1*,16.3%,3.2%
